Results on 14 compounds are retold here after PubChem BioAssay (NCI).

About 83,000 compounds went through this panel and 20% of them were active in at least one assay; those are over-represented in the sample as a whole.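 Growth was measured after 48 h exposure to one concentration of compound in 96-well plates. Values under 10 count as active.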 Unmarked numbers belong to inactive results. Calls of active or inactive are those of the source.

Test systems include NCI-H23 lung; NCI-H226 lung; NCI-H322M lung; HOP-62 NSCLC; NCI-H460 lung; HOP-92 NSCLC; NCI-H522 lung; A549/ATCC NSCLC; 786-0 renal; COLO 205 colon.
Holding throughout (test): NCI-60 one-dose screen, 48 h (100 = growth as untreated, 0 = no growth, -100 = all killed)
Common to all, as to conditions: 10 µM unless noted

On to `O=C(c1ccc(C(F)(F)F)c(Cl)c1)N(Cc1ccc(Cl)cc1)c1ccc(-c2cc(C(F)(F)F)[nH]n2)c(O)c1`, for which the growth in the assay on NCI-H23 lung is 6.5% (active); in the assay on NCI-H226 lung, -5.3% (active); in the assay on NCI-H322M lung, 14.4%; in the assay with HOP-62 NSCLC, -4.7% (active); in the assay with NCI-H460 lung, 6.77% (active); in the assay with HOP-92 NSCLC, -15.6% (active). For the same compound, the growth in the assay on NCI-H522 lung was -1.27% (active); with A549/ATCC NSCLC, 12.8%; with 786-0 renal, 3.06% (active); in the assay with COLO 205 colon, -73.8% (active).

`C#CC[C@@H]1C[C@]2(C)[C@H]3CC=C4[C@H]5[C@@H](C)[C@H](C)CC[C@]5(C(=O)NCCCCN)CC[C@@]4(C)[C@]3(C)CC[C@H]2C(C)(C)[C@H]1OC(C)=O`: the growth in the assay on NCI-H23 lung was 94.8%; in the assay on NCI-H226 lung, 87.1%; in the assay with NCI-H322M lung it was 92.4%; in the assay on HOP-62 NSCLC, 89.2%; with NCI-H460 lung, 1.45% (active); with HOP-92 NSCLC, 44.1%. In addition, the growth is 81.7% with NCI-H522 lung, 72.6% in the assay with A549/ATCC NSCLC, 79.9% with 786-0 renal and 6.68% (active) in the assay on COLO 205 colon.

Turning to `O=[N+]([O-])c1cccc(N=C(Nc2cccc([N+](=O)[O-])c2)c2ccccc2)c1`, the growth in the assay with NCI-H23 lung was 86.4%; in the assay on NCI-H226 lung, 91.6%; with NCI-H322M lung, 81.2%; with HOP-62 NSCLC, 89.9%; in the assay on NCI-H460 lung it was 102%; with HOP-92 NSCLC, 47.4%. For the same compound, the growth in the assay with NCI-H522 lung is 59.5%; in the assay with A549/ATCC NSCLC, 79.9%; in the assay on 786-0 renal, 83.6%; in the assay on COLO 205 colon it was 109%.

Turning to `CCCCc1n(Cc2ccc3ccccc3n2)cc[n+]1Cc1ccc2ccccc2n1`, the growth in the assay with NCI-H23 lung was 4.77% (active); in the assay with NCI-H226 lung, 26.7%; in the assay with NCI-H322M lung, 41.4%; in the assay on HOP-62 NSCLC it was 25.2%; in the assay on NCI-H460 lung it was 16.5%; in the assay with HOP-92 NSCLC, 4.31% (active). Also, the growth with NCI-H522 lung was 10%; in the assay with A549/ATCC NSCLC, 44.8%; in the assay on 786-0 renal, 56.9%; in the assay with COLO 205 colon, -34.4% (active).

As for `Cc1ccc(S(=O)(=O)NC(CCC(=O)Nc2ccc(Cl)cc2)C(=O)Nc2ccc(Cl)cc2)cc1` (stereo not given), the growth in the assay on NCI-H23 lung was 38.8%; with NCI-H226 lung, 57.9%; in the assay on NCI-H322M lung, 40%; in the assay with HOP-62 NSCLC, 14.5%; in the assay with NCI-H460 lung, 7.89% (active); with HOP-92 NSCLC it was -20.4% (active). Also, the growth with NCI-H522 lung is -29.7% (active); with A549/ATCC NSCLC, 27.6%; in the assay with 786-0 renal it was 16.9%; in the assay with COLO 205 colon, 52.7%.

Take `CNCc1ccccc1CN(CC(=O)Nc1ccc2c(c1)CC1(C2)C(=O)Nc2ncccc21)C(=O)C(C)(C)C` (stereo not given): the growth is 103% in the assay on NCI-H23 lung; 95% in the assay with NCI-H226 lung; 100% in the assay on NCI-H322M lung; 102% in the assay on HOP-62 NSCLC; 106% in the assay on NCI-H460 lung; 104% with HOP-92 NSCLC. In addition, the growth is 93.5% in the assay on NCI-H522 lung, 103% in the assay with A549/ATCC NSCLC, 107% in the assay on 786-0 renal and 102% with COLO 205 colon.

As for `O=C1c2ccccc2C2N1CCC1CCc3ccccc3N12` (stereo not given), the growth with NCI-H23 lung is 99.5%; in the assay with NCI-H226 lung, 90.2%; in the assay on NCI-H322M lung, 85.4%; with HOP-62 NSCLC, 108%; with NCI-H460 lung, 104%; with HOP-92 NSCLC, 73.6%. Also, the growth with NCI-H522 lung is 84.8%; with A549/ATCC NSCLC, 99.1%; in the assay with 786-0 renal, 99.7%; in the assay with COLO 205 colon, 112%.

Turning to `C[C@@H](C[C@H](CC1CC1)c1ccccc1)c1ccc2ccccc2c1`, the growth with NCI-H23 lung is 100%; with NCI-H226 lung, 109%; with NCI-H322M lung, 101%; in the assay on HOP-62 NSCLC, 104%; in the assay on NCI-H460 lung, 100%; in the assay with HOP-92 NSCLC it was 102%. In addition, the growth in the assay on NCI-H522 lung was 95.2%; with A549/ATCC NSCLC, 98.2%; in the assay with 786-0 renal, 101%; in the assay on COLO 205 colon it was 109%.

Regarding `CC(=O)Nc1ccc(Cl)cc1Cl`, the growth with NCI-H23 lung is 111%; with NCI-H226 lung, 95.5%; with NCI-H322M lung it was 114%; in the assay with HOP-62 NSCLC, 110%; in the assay with NCI-H460 lung, 114%; in the assay with HOP-92 NSCLC it was 107%. In addition, the growth with NCI-H522 lung was 89.4%; with A549/ATCC NSCLC, 95.3%; in the assay on 786-0 renal, 106%; in the assay with COLO 205 colon it was 130%.

Regarding `CN1CCN(c2ccc(N3Cc4ccccc4OC4=C3C(=O)c3c(O)ccc(O)c3C4=O)cn2)CC1`, the growth in the assay on NCI-H23 lung is -23.2% (active); with NCI-H226 lung it was 35.2%; with NCI-H322M lung, 4.57% (active); in the assay with HOP-62 NSCLC it was 1.99% (active); with NCI-H460 lung, -22.4% (active); in the assay with HOP-92 NSCLC, -58.7% (active). Besides, the growth in the assay with NCI-H522 lung was -53.3% (active); with A549/ATCC NSCLC, -4.29% (active); with 786-0 renal, -77.4% (active); in the assay on COLO 205 colon, -77.1% (active).

`C=CCn1c(SCC(=O)Nc2ccc(C(=O)/C=C/c3ccccc3)cc2)nnc1-c1ccc(OC)c(OC)c1`: the growth in the assay on NCI-H23 lung is 80.7%; in the assay with NCI-H226 lung, 85.9%; in the assay with NCI-H322M lung it was 85.9%; in the assay with HOP-62 NSCLC, 99.1%; in the assay with NCI-H460 lung, 88.2%; in the assay on HOP-92 NSCLC it was 82.7%. Further, the growth is 68.3% with NCI-H522 lung, 61% with A549/ATCC NSCLC, 75.6% with 786-0 renal and 91.2% with COLO 205 colon.

Take `O=C1OCC2=C1C(c1ccc(Cl)c(Cl)c1)c1cc3c(cc1N2CCO)CCC3` (stereo not given): the growth was 31.5% with NCI-H23 lung; 24% in the assay on NCI-H226 lung; 42% in the assay on NCI-H322M lung; 38.9% in the assay with HOP-62 NSCLC; 5.49% (active) in the assay on NCI-H460 lung; 82% in the assay on HOP-92 NSCLC. In addition, the growth in the assay with NCI-H522 lung was -14.8% (active); in the assay with A549/ATCC NSCLC, 21.6%; in the assay on 786-0 renal, 27.5%; in the assay with COLO 205 colon it was 6.1% (active).

`CCCCNCC(O)c1cc2c(Cl)cc(Cl)cc2c2cc(C(F)(F)F)ccc12` (stereo not given): the growth with NCI-H23 lung is -72.9% (active); in the assay with NCI-H226 lung, -69.4% (active); in the assay with NCI-H322M lung, -82.8% (active); with HOP-62 NSCLC, -80.8% (active); in the assay with NCI-H460 lung, -73.9% (active); in the assay on HOP-92 NSCLC it was -89.5% (active). For the same compound, the growth in the assay on NCI-H522 lung was -78.7% (active); in the assay on A549/ATCC NSCLC it was -83.3% (active); in the assay on 786-0 renal, -71.2% (active); with COLO 205 colon it was -76.8% (active).

For the compound `O=C1C(Cl)=C(N/N=c2/[nH][nH]/c(=N/NC3=C(Cl)C(=O)c4ccccc4C3=O)c3ccccc23)C(=O)c2ccccc21`, the growth with NCI-H23 lung is 82.5%; with NCI-H226 lung it was 74.8%; with NCI-H322M lung it was 58.4%; with HOP-62 NSCLC, -10.5% (active); with NCI-H460 lung it was 81.4%; with HOP-92 NSCLC it was 117%. Moreover, the growth was 30.1% in the assay with NCI-H522 lung, 94.6% in the assay on A549/ATCC NSCLC, 96% with 786-0 renal and 52.5% with COLO 205 colon.
